Hits are enriched below; roughly 5.3% of the tested compounds scored in any of these assays.
PNC assembly inh – inhibitors of perinucleolar compartment assembly | 140,000 tested, 3.1% active | activity change (PNC), negative = inhibition, % at 10 µM | PC3M PTB-GFP, PNC prevalence imaging, 16 h; active compounds read low;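 active = readout at or below -70, meaning at least 70% loss of cells showing the perinucleolar compartment, a nuclear body marking cancer cells; inconclusive = readout between -30 and a set limit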
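PC3M cells stably expressing PTB-GFP, 750–1000 cells/well, treated 16 h at 37 °C with compound (23 nl of library stock), in duplicate. After paraformaldehyde fixation and Hoechst stain, imaged at 20x; PNC prevalence scored by image analysis.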
ALOX12 inhib – blocks human 12-lipoxygenase activity; Potency, µM (highest dose often 57.1 µM), usual class: inhibitors; P18054; 150,000 tested, 0.12% active; purified 12-hLO, xylenol orange hydroperoxide absorbance; also: nearly all actives have a fitted effect of over 55% in size
Target sequence (P18054 whole entry, looked up): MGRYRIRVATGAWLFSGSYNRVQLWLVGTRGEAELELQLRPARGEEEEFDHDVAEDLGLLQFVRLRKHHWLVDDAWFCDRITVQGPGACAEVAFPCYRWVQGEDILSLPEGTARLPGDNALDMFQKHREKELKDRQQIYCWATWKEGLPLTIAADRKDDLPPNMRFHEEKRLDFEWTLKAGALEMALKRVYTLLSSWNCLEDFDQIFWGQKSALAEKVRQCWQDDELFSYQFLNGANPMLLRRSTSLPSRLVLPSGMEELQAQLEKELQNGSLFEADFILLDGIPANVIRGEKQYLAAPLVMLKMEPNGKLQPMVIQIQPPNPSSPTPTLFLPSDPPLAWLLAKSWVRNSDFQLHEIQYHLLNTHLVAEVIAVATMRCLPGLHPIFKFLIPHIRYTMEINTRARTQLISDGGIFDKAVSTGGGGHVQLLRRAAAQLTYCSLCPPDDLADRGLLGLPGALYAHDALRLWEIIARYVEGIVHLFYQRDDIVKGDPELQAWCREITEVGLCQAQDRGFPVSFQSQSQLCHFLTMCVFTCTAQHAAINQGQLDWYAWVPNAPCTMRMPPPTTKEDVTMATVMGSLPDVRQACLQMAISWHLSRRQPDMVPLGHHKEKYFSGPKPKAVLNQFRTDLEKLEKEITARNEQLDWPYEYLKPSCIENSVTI
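Xylenol orange chromogenic assay: hydroperoxide from 12hLO oxidises Fe(II), giving red-shifted Fe(III)-XO absorbance. Conditions: 150 nM enzyme, 40 uM arachidonic acid, 25 mM Hepes pH 7.0, 0.01% Triton X-100, 30 min, room temperature.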
ALOX15B inhib – inhibitors of human 15-lipoxygenase 2 (ALOX15B); Potency, µM (titrated, usually from 57.1 µM), usual class: inhibitors; 110,000 tested, 0.56% active; AID 881; O15296; purified 15hLO-2, xylenol orange hydroperoxide absorbance; also: nearly all actives have a fitted effect of over 60% in size
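Screening format was qHTS against 50 nM purified 15hLO-2 in Hepes pH 7.5 with detergent. Activity follows hydroperoxide formation from 45 uM arachidonic acid, measured as 573:405 nm absorbance ratio of the ferric-xylenol orange complex.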
IMPase Li inh – membrane-permeable IMPase blocker, potentiated with lithium. CHO-M1 cells, IP1 TR-FRET (IP-One), carbachol + lithium. Potency, µM (series often up to 59.4 µM), actives largely listed as inhibitors. 210,000 tested, 0.35% active. AID 1457;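 also: IP1 builds up when IMPase is blocked and the TR-FRET signal falls; nearly all actives have a fitted effect of over 50% in size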
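Readout is a homogeneous TR-FRET IP1 immunoassay (Ex 320, Em 665 and 620), where raised cytosolic IP1 lowers signal. Cells were CHO-M1 treated 30 min at 37C with test compounds plus a little lithium; AC50 values came from Hill-equation fitting.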
IMPase inh – IMPase inhibition in cells; P97697; CHO-M1 cells, IP1 accumulation, HTRF TR-FRET ratio; inhibition (IP1 accumulation), % at 46.1 µM; 120,000 tested, under 10 active; active = well fitted curve in the direction sought with a large enough effect in the signal ratio, not every such curve was filed as active; inconclusive = small, poorly fitted or top-dose-only effect, or a change in a side signal; inactive = no such curve, though single readings can be large or run the other way; the % refers to the signal ratio;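 also: cells stimulated with carbachol in lithium chloride buffer; higher means more IMPase inhibition seen as more IP1 and lower FRET ratio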
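Carbachol-driven Gq signalling in CHO-M1 cells (2000/well) generates IP1. Compounds that block IMPase raise IP1 and so reduce the FRET signal from Eu-anti-IP1 and d2-IP1 after a 10 min room-temperature lysis.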
HPGD block – HPGD (human) dehydrogenase inhibition. purified HPGD, NADH fluorescence kinetic, PGE2 substrate. AID 894. P15428. 150,000 tested, 4.3% active. Potency, µM, hits mostly inhibitors; active = well fitted inhibition curve with a large enough effect, not every such curve was filed as active; inconclusive = small, poorly fitted or top-dose-only effect, or another doubt; inactive = no such curve, though single readings can be large or run the other way
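NADH formation kinetics: reaction with 30 uM PGE2 and 1 mM NAD+ (final), 20 nM enzyme, Tris-HCl pH 8 with Tween 20, after 15 min compound preincubation at room temperature. Fluorescence change, last versus first of five reads.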
Each line names hits and unclear results; the compound was inactive in the other large screens. Unless noted, calls follow the shape of the dose curve; as a rule, active = well fitted curve in the direction sought with a large enough effect; inconclusive = small, poorly fitted or top-dose-only effect, or another doubt; inactive = no such curve, though single readings can be large; an effect the other way counts as inactive or inconclusive.

CCn1c(SCC(=O)N2CCOCC2)nc2c(c1=O)SC(C)C2 (stereo not drawn)	PNC assembly inh -100 (no result: ALOX15B inhib)
C#CCNC(=O)C1=C[C@H](c2coc3ccccc3c2=O)[C@@H](CCCO)[C@H](OCC)O1	none (no result: PNC assembly inh, ALOX12 inhib, ALOX15B inhib, IMPase inh, HPGD block)
Cc1ccc(NC(=O)NC(=O)CSc2nnc(-c3ccc(Cl)cc3Cl)n2N)c(C)c1	PNC assembly inh inconclusive (no result: ALOX15B inhib)
Nc1ccc(C(=O)N2CCCC2)cc1	PNC assembly inh inconclusive, HPGD block 28µM (no result: ALOX15B inhib)
CC(C)COP(=O)(CNC(=O)CN1C(=O)c2ccccc2S1(=O)=O)OCC(C)C	PNC assembly inh -82 (no result: ALOX15B inhib, IMPase inh)
CC(=O)Nc1ccc(C(=O)CSc2ncn(-c3ccccc3)n2)cc1	HPGD block 13µM
COCCNS(=O)(=O)c1ccc(-c2ccc(Cl)cc2)cc1	none (no result: PNC assembly inh, ALOX12 inhib, ALOX15B inhib, IMPase inh, HPGD block)
CC(C)(C)Cn1nc(-c2ccc(Cl)cc2)c2c(N)ncnc21	none (no result: PNC assembly inh)
CCC1=C2CC[C@H]3C(=O)N(CC)C(=O)[C@H]3[C@H]2[C@@]2(C)C(=O)N(CC(=O)OC)C(=O)N2C1=O	none (no result: PNC assembly inh, IMPase inh)
O=C1CC(Nc2ccccc2)C(=O)N1c1ccc(N2CCOCC2)cc1 (stereo not drawn)	PNC assembly inh -104
Cc1cccc(-c2nc3c(cnn3-c3ccccc3)c(=O)n2-c2ccc(Br)cc2)c1	none (no result: PNC assembly inh, ALOX12 inhib, ALOX15B inhib, IMPase Li inh, HPGD block)
COc1ccc(-n2c(=O)c(CCc3ccccc3)nc3cnc(N4CCOCC4)nc32)cc1	none (no result: PNC assembly inh, ALOX12 inhib, IMPase inh, HPGD block)
COCCCNC(=O)c1nc2c(nnn2Cc2cc(C)ccc2C)c(=O)[nH]1	HPGD block 0.45µM (no result: ALOX15B inhib)
CC(=O)N(CCN(C(C)=O)c1ccccc1)c1ccccc1	PNC assembly inh inconclusive
COC(=O)CC1C(C)(C)C(=O)C2CC3=C(CC[C@]4(C)C3=CC(=O)OC4c3ccoc3)[C@@]1(C)C2=O (stereo partly drawn)	none (no result: PNC assembly inh, IMPase inh)
O=C(c1ccccc1)N1CCC(c2nc3c(nnn3Cc3ccccc3Cl)c(=O)[nH]2)CC1	HPGD block 11µM
Cc1cc2occ(CC(=O)Nc3nnc(C4CC4)s3)c2cc1C	IMPase Li inh inconclusive
CCc1cccc(C)c1NC(=O)CSc1nnc(CCCOc2ccc(Cl)cc2Cl)n1C	PNC assembly inh -113.4 (no result: ALOX15B inhib, IMPase inh)
COc1ccc(-n2ncc3c(SCC(=O)N4CCN(c5ccccc5OC)CC4)ncnc32)cc1	PNC assembly inh -119 (no result: ALOX15B inhib)
O=[N+]([O-])c1ccccc1/C=C/C=N/n1c(-c2ccc(Cl)cc2)n[nH]c1=S	HPGD block 3.2µM
CC1CCc2sc(C(=O)OCC(=O)NCc3ccc(F)cc3)cc2C1 (stereo not drawn)	none (no result: ALOX15B inhib, IMPase Li inh, HPGD block)
CCN(CC)C(=O)C1CCCc2c1[nH]c1ccc(Cl)cc21 (stereo not drawn)	PNC assembly inh -93 (no result: ALOX15B inhib)
CC(C)NC(=O)NC(=O)COC(=O)c1ccccc1F	PNC assembly inh -115 (no result: ALOX15B inhib, IMPase Li inh, HPGD block)
CCC1C/C(=C\c2cccnc2)C(=O)/C(=C/c2cccnc2)C1 (stereo not drawn)	PNC assembly inh -125 (no result: ALOX15B inhib, IMPase inh)
O=C(O)c1cc2c(cc1S(=O)(=O)O)[C@H]1[C@@H]([C@H]3[C@H]2[C@@]2(Cl)C(Cl)=C(Cl)[C@]3(Cl)C2(Cl)Cl)[C@]2(Cl)C(Cl)=C(Cl)[C@@]1(Cl)C2(Cl)Cl	ALOX12 inhib inconclusive (no result: PNC assembly inh, IMPase Li inh, IMPase inh, HPGD block)
Cc1ccc(C)c(CSc2nnc(-c3cccnc3)o2)c1	HPGD block 25.1µM
Cc1ccc(S(=O)(=O)NNC(=O)C(=O)NNS(=O)(=O)c2ccc(C)cc2)cc1	none (no result: PNC assembly inh, ALOX12 inhib, ALOX15B inhib, IMPase inh, HPGD block)
Cc1ccc(S(=O)(=O)N(CC(=O)Nc2ccccc2C(=O)O)c2ccc(Cl)cc2)cc1	none (no result: PNC assembly inh, ALOX12 inhib, ALOX15B inhib, IMPase inh, HPGD block)
Cc1cccc(NC(=O)c2ccc(S(=O)(=O)C(F)F)cc2)c1C	PNC assembly inh -100 (no result: ALOX15B inhib, IMPase inh)
O=C(NCc1ccc(N2CCCC2=O)cc1)c1ccc(F)cc1	none (no result: PNC assembly inh, ALOX12 inhib, ALOX15B inhib, IMPase inh, HPGD block)
CC(C)=CCN1CCN(Cc2cnc(C)s2)CC1CCO (stereo not drawn)	none (no result: PNC assembly inh, ALOX12 inhib, ALOX15B inhib, IMPase inh, HPGD block)
CC1CCCC(C)N1C(=O)c1cc(-c2ccc(Cl)c(Cl)c2)on1 (stereo not drawn)	HPGD block 18µM (no result: ALOX15B inhib)
Cc1c(/C=N/NC(=O)c2ccc(O)cc2)c2ccccn2c1C(=O)c1ccc(F)cc1	none (no result: ALOX15B inhib, IMPase inh)
O=C(CCn1c(=O)[nH]c2ccsc2c1=O)Nc1ccc(F)c(F)c1	IMPase Li inh 10µM, HPGD block inconclusive
c1ccc(-c2nc(-n3nc4ccccc4n3)nc3ccccc23)cc1	IMPase inh inconclusive, HPGD block inconclusive

Source: PubChem BioAssay (National Center for Advancing Translational Sciences (NCATS))
